# In all, about 48,000 compounds went through this assay and about 13,000 (27%) showed an effect of 50% or more. The list shows a part of the results.
# Test system: Wolbachia pipientis
# Assay: Anti-Wolbachia Cell-Based Screen
# Assay type: functional
# Set-up: scale not given: in the data most compounds retested in dose-response had high values
# Settings: 5 µM
row,SMILES,Percent Effect [%]
1,CC(C)n1cnnc1CN(C)CC1CCOC1 (configuration not stated),-3.944
2,Cn1nc2c(cc1=O)CN(CC(=O)Nc1cc(C(C)(C)C)no1)CC2,4.087
3,CNC(=O)NCC1CCC2(CCN(C(=O)c3cccnc3)CC2)CO1.O=C(O)C(F)(F)F (configuration not stated),102.7
4,CN(CCCC1CCCC1)C(=O)c1cc(CN2CCC(O)CC2)on1,-12.63
5,CC(=O)N1CCCC2(CCN(C(=O)c3nccnc3N)CC2)C1,-5.274
6,COCCC(=O)N1CCN(CC(C)C)c2nc(C)ccc2C1.O=C(O)C(F)(F)F,6.482
7,CCC(CNS(C)(=O)=O)Oc1ccccc1C (configuration not stated),8.016
8,CNC(=O)c1cccc(C2CNCCN2C(C)=O)c1 (configuration not stated),-19.14
9,CN(Cc1ccc(Cl)s1)C(=O)CN(C)C1CCc2ccccc21 (configuration not stated),3.858
10,COCC1CN(S(=O)(=O)c2ccccc2)Cc2ncnn2C1 (configuration not stated),2.623
11,Cc1ccc(C(=O)N2CCC3(CC2)NC(=O)CC3c2ccccc2)cn1.O=C(O)C(F)(F)F (configuration not stated),15.96
12,Cc1ccc([C@]2(O)CC[C@H]3CN(Cc4cc(C)c(O)c(C)c4)C[C@H]32)nc1.O=C(O)CC(O)(CC(=O)O)C(=O)O,-15.37
13,CC[C@@H]1N(Cc2nccs2)CCC[C@]12CCC(=O)N2CCOC.O=C(O)C(F)(F)F,100.4
14,Cc1ccccc1CS(=O)(=O)c1nnc(C(C)NC(=O)OC(C)(C)C)o1 (configuration not stated),85.24
15,Cc1ccc(-c2cc(N)c(=O)n(CC(=O)NCC3CC3)n2)s1,-0.7868
16,COCC(=O)N1CCC2(CCN(Cc3ccccn3)CC2)CC1,-21.07
17,Cc1cccc(CNc2n[nH]c(C)n2)c1,94.75
18,CCCNC(=O)C1CCCN(c2ccc3nncn3n2)C1 (configuration not stated),106.8
19,O=C1NCCCCC1NC(=O)C1(Oc2ccc(Cl)cc2)CCNCC1 (configuration not stated),4.291
20,CC(C)(C)OC(=O)N1CCCc2ccc(NCc3ccon3)cc21,-9.372
21,CCOc1ncccc1NC(=O)NCC(O)c1ccccc1OC (configuration not stated),-2.656
22,Cc1n[nH]c(C)c1CNCC(O)c1ccc(F)c(F)c1 (configuration not stated),-7.93
23,CCC(CNC(=O)N1CCOCC2(CCOCC2)C1)c1ccccc1 (configuration not stated),-24.39
24,COCCC(=O)N1CC2(CCN(Cc3ccncc3)CC2)C1,12.72
25,Cn1ccnc1SCCNC(=O)c1cc(S(N)(=O)=O)ccc1F,-8.563
26,O=C(NC1CCCN(c2ccc(OC(F)F)cc2)C1)c1cc[nH]n1 (configuration not stated),14.46

row,SMILES,Percent Effect [%]
1,COc1ccc(NC(=O)c2cnc(N(C)C3CCCCC3)nc2N)cc1,-20.25
2,COCCO[C@H]1CCN(C(=O)c2ccsc2)[C@H]1Cc1ccncc1,-3.115
3,O=C(NCCc1ccccc1)C1CCC(Cn2cnnn2)CC1 (configuration not stated),3.007
4,CC(C)(C)n1nnnc1CN(Cc1ccccc1)Cc1ccccc1Cl,144.9
5,CCn1nnc2c1C(COC)CN(Cc1ccsc1)C2.O=C(O)C(F)(F)F (configuration not stated),-6.299
6,Cc1cnn(CCNCc2nnc(-c3ccccc3)o2)c1,127.3
7,Cc1ccc([C@H]2CN(CCO)C[C@@H]2NC(=O)CN2CCCCC2=O)o1,92.71
8,Cc1n[nH]c(C)c1CNC(=O)c1cn(CCC2CCCCN2)nn1 (configuration not stated),-13.81
9,Cc1ccc(NC(=O)Nc2cnc(N3CCN(C)CC3)nc2)cc1,130.1
10,CCOc1nnc(CN2CCCC(c3nc4ccccc4[nH]3)C2)s1 (configuration not stated),-5.507
11,Cc1cccc(C(C(=O)N2CCN(C(=O)c3ccc[nH]3)CC2)N(C)C)c1 (configuration not stated),8.522
12,Cc1nnc(CCNC(=O)[C@H]2CNC[C@@H](C(=O)N3CCCC3)C2)s1,111.1
13,CN(CCN1CCCC1=O)CC(c1cccs1)N1CCOCC1 (configuration not stated),-4.192
14,O=C(Nc1ccccc1)C1CCCN(C(=O)Cn2cncn2)C1 (configuration not stated),9.271
15,COCCCSc1ccc(NC(=O)Nc2cn[nH]c2)cc1,3.134
16,CCCS(=O)(=O)N1CCC(NCc2c(C)nn(C)c2OC)CC1,-2.561
17,c1ccc2c3c([nH]c2c1)CN(Cc1cc2n(n1)CCNC2)CC3,-25.6
18,COCCCNC(=O)C(C)n1nc(-c2ccco2)cc(N)c1=O (configuration not stated),133.4
19,Cc1cnn(-c2cccc(N3CCCCC3)n2)c1,-2.755
20,O=C(O)CN(C(=O)c1ccccc1)[C@H]1C[C@H]2CCOC[C@H]2C1,112.1
21,O=C(c1ccsc1)N1C[C@@H]2C[C@@H](c3nnc(C4CC4)o3)O[C@@H]2C1,1.173
22,Cn1cc(NC(=O)c2cc[nH]n2)cc(Cl)c1=O,-6.664
23,CC(=O)N1N=C(c2cccs2)OC1C(=O)Nc1ccc(C)cc1 (configuration not stated),119.7
24,Cc1ccc(C#N)c(N2CCC(c3nccn3Cc3cscn3)CC2)n1,-1.954
25,O=C(c1scc2c1OCCO2)N1CCC(Cc2cccc(CO)c2)C1 (configuration not stated),-12.67
26,Cc1cc(C(F)(F)F)nc(CNC(=O)CCC2CCCN(C)C2)n1 (configuration not stated),9.588

# Reference: ChEMBL document CHEMBL3988442, “University of Dundee, Small-Polar-MMV Screening Library” (2021)
